DUX4 txn inh – inhibitors of DUX4-driven ZSCAN4 reporter expression, primary screen, 293T cells, Gaussia and Italica luciferase. 293T-iDUX4 ZSCAN4-Gaussia luciferase reporter, 24 h; stronger effect = lower value. AID 1224904, 2016. activity change, negative = inhibition, % (concentration not given with the values). 0.8% of 37,000 active;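 active = mean inhibition of at least 10% in the main channel, exceeding the control channel by a set limit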;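 note: 0% = median of neutral control wells and -100% = median of positive control wells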
The depositor's hits bear a star; ! = not active in a repeat. This excerpt belongs to a sample that is enriched for hits.

SMILES	DUX4 txn inh
C[C@@H]1CN([C@H](C)CO)C(=O)c2c(c3ccccc3n2C)-c2ccccc2CO[C@@H]1CN(C)Cc1ccc(C(F)(F)F)cc1	-43*
COc1ccc(C#Cc2ccc3c(c2)[C@@H]2[C@@H](CCN2C(=O)c2cccc(F)c2)[C@@H](CO)N3)cc1	21
O=C(C[C@H]1C=C[C@@H](NC(=O)Cc2cccnc2)[C@@H](CO)O1)Nc1ccc(-c2ccccc2)cc1	4
O=C(Cc1ccccc1)N1CC(=O)N2[C@H](C1)[C@@H](c1ccc(C#CCc3ccccc3)cc1)[C@@H]2CO	-34*
COc1ccc(C#Cc2ccc([C@H]3[C@H](CO)N4CCCCN(S(=O)(=O)c5ccccc5)C[C@@H]34)cc2)cc1	-30*
COc1ccccc1S(=O)(=O)N1C[C@@H]2N[C@H](C1)C2c1ccc(-c2ccccc2C)cc1 (stereo partly specified)	-42*!
COc1ccc2c3c([nH]c2c1)[C@@H](CO)N(Cc1ccccc1F)CC31CN(C)C1	-9
CCS(=O)(=O)Nc1ccc2c(c1)C(=O)N(C)[C@H]1CC[C@H](CC(=O)OC)O[C@@H]1CO2	-4
O=C(c1cccc(F)c1)N1CCCCN2[C@H](CO)[C@@H](c3ccc(-c4ccccc4)cc3)[C@H]2C1	3
COc1ccc2c3c(n(C)c2c1)[C@@H](CO)N(C(C)=O)CC31CCN(Cc2cncnc2)CC1	17
COc1cccc(S(=O)(=O)N2[C@@H]3CNC[C@H]2C3c2ccc(-c3ccccc3C)cc2)c1 (stereo partly specified)	16
Cc1cccc(S(=O)(=O)N2CCCCN3[C@@H](CO)[C@H](c4ccc(-c5ccncc5)cc4)[C@@H]3C2)c1	-5
COc1ccc2c3c([nH]c2c1)[C@H](CO)N(C)CC31CCN(C(=O)c2cccnc2)CC1	14
CNC(=O)C[C@H]1CC[C@H]2[C@@H](COC[C@H](O)CN2C(=O)Nc2ccc3c(c2)OCO3)O1	3
O=S(=O)(c1ccccc1)N1CCCCN2[C@H](C1)[C@@H](c1ccc(C#Cc3cccnc3)cc1)[C@@H]2CO	0
OC[C@@H]1[C@@H](c2ccc(C#Cc3ccccc3)cc2)[C@H]2CN(Cc3cncnc3)CCCCN12	-4
CCC(=O)N1CC2(C1)[C@H](c1ccccc1)[C@@H](CO)N2Cc1ccccc1F	3
CC(=O)N1C[C@@H]2N[C@H](C1)C2c1ccc(-c2ccccc2)cc1 (stereo partly specified)	1
COc1ccc(NC(=O)N2CCCCN3[C@H](C2)[C@H](c2ccc(C#CCC(C)C)cc2)[C@@H]3CO)cc1	15
O=C(C1CC1)N1CCCCN2[C@H](C1)[C@@H](c1ccc(C#CC3CCCC3)cc1)[C@@H]2CO	-24*
C[C@@H]1CN([C@@H](C)CO)C(=O)c2cc(-c3ccccc3)cnc2O[C@H]1CN(C)C(=O)c1ccccn1	0
C[C@H]1CN([C@@H](C)CO)C(=O)c2cccc(NC(=O)Nc3ccc4c(c3)OCO4)c2O[C@@H]1CN(C)Cc1ccc(C(=O)Nc2ccccc2N)cc1	1
CN1[C@@H]2c3ccc(-c4ccncc4)c(=O)n3C[C@H]1[C@H](CO)[C@H]2C(=O)NCCc1ccccc1	-1
C/C=C/c1ccc(C2[C@@H]3CN(Cc4cccc(OC)c4)C[C@H]2N3)cc1 (stereo partly specified)	-5
COc1cccc(CN2[C@@H](CO)[C@H](c3ccccc3)C23CN(Cc2ccccc2OC)C3)c1	-44*
SMILES	DUX4 txn inh
Cc1ccccc1S(=O)(=O)N1CCCCN2[C@H](CO)[C@@H](c3ccc(-c4cccc(F)c4)cc3)[C@H]2C1	-39*
COc1ccc2c3c([nH]c2c1)[C@H](CO)N(Cc1ccncc1)CC31CN(S(C)(=O)=O)C1	9
O=C(C[C@@H]1CC[C@H](NC(=O)C2CCOCC2)[C@@H](CO)O1)NCc1ccccc1Cl	1
O=C(C[C@@H]1CC[C@@H]2[C@H](COC[C@H](O)CN2S(=O)(=O)c2ccccc2)O1)N1CCOCC1	-1
OC[C@@H]1[C@H](c2ccc(-c3cccc(F)c3)cc2)[C@@H]2CN(Cc3cncnc3)CCCCN12	4
O=C1N[C@H](c2ccccc2)COCc2cnnn2CC[C@H]1Cc1ccc(-c2ccccc2)cc1	-1
COc1ccc2c3c([nH]c2c1)[C@H](CO)N(C(=O)c1ccc(F)cc1)CC31CN(C(=O)Nc2ccc(F)cc2)C1	-9
CN(C)C(=O)c1cccc(-c2ccc(C3[C@@H]4CN(S(=O)(=O)c5cccc(Cl)c5)C[C@H]3N4)cc2)c1 (stereo partly specified)	-28*
CCCNC(=O)N1CC2(C1)CN(C(=O)CCC)[C@@H](CO)c1[nH]c3cc(OC)ccc3c12	13
COc1ccc2c3c([nH]c2c1)[C@@H](CO)NCC31CN(Cc2ccccc2F)C1	4
COc1cccc(-c2ccc(C3[C@H]4CNC[C@@H]3N4Cc3ccccc3F)cc2)c1 (stereo partly specified)	7
Cn1cnc(S(=O)(=O)N2CCCCN3[C@H](CO)[C@H](c4ccc(-c5cccc(F)c5)cc4)[C@H]3C2)c1	1
COc1ccc2c3c([nH]c2c1)[C@@H](CO)N(Cc1ccncc1)CC31CN(C(=O)c2cccnc2)C1	18
COC(=O)C[C@@H]1CC[C@H]2[C@H](COc3ccc(NC(=O)Cc4cccs4)cc3C(=O)N2C)O1	-3
C[C@@H]1CN([C@H](C)CO)C(=O)c2c(c3ccccc3n2C)-c2ccccc2CO[C@H]1CN(C)Cc1ccc(C(F)(F)F)cc1	3
OC[C@@H]1[C@@H](c2ccc(C#Cc3ccccc3F)cc2)[C@@H]2CN(CC3CCOCC3)CCCCN12	-28*
C[C@H]1CN([C@@H](C)CO)C(=O)c2c(c3ccccc3n2C)-c2ccccc2CO[C@@H]1CN(C)Cc1ccc(C(=O)O)cc1	16
COc1cccc(NC(=O)N(C)C[C@H]2OCc3cnnn3CCCC(=O)N([C@@H](C)CO)C[C@H]2C)c1	2
CC(C)[C@H]1CC=CC[C@@H](C)Oc2ccccc2C(=O)N(C)[C@H](C)C(=O)N1 (mixture of isomers)	2
O=C(C1CCC1)N1CC2(C1)[C@H](c1ccccc1)[C@H](CO)N2Cc1ccccc1F	-7
COc1ccc(CN2C[C@@H](C)[C@@H](OC)CN(C)C(=O)c3cc(NC(=O)C4CC4)ccc3OC[C@H]2C)cc1	1
COc1ccc(NC(=O)N2C[C@@H]3N[C@H](C2)C3c2ccc(-c3cncnc3)cc2)cc1 (stereo partly specified)	9
COc1ccccc1CN1C[C@@H]2N[C@H](C1)C2c1ccc(-c2ccccc2)cc1 (stereo partly specified)	-46*
CC(=O)N1[C@@H]2Cn3c(ccc(-c4ccc(F)cc4)c3=O)[C@H]1[C@@H](C(=O)N(C)C)[C@@H]2CO	-3
COc1ccc2c3c([nH]c2c1)[C@H](CO)N(Cc1ccc(Cl)cc1)CC31CN(S(C)(=O)=O)C1	-45*
SMILES	DUX4 txn inh
COc1ccccc1C#Cc1ccc2c(c1)[C@@H]1[C@@H](CCN1C(=O)c1ccc(F)cc1)[C@H](CO)N2	-7
O=S(=O)(c1cccs1)N1CCCCN2[C@H](C1)[C@H](c1ccc(Br)cc1)[C@@H]2CO	-7
C/C=C/c1ccc([C@H]2[C@H](CO)N(S(=O)(=O)Cc3ccccc3)C23CN(C(=O)C2CCOCC2)C3)cc1	-3
COC(=O)C[C@@H]1C[C@@H]2c3cc(NC(=O)CN(C)C)ccc3O[C@@H]2[C@H](CO)O1	10
C[C@H]1CN([C@@H](C)CO)C(=O)c2c(c3ccccc3n2C)-c2ccccc2CO[C@H]1CN(C)S(C)(=O)=O	2
CCS(=O)(=O)N1CC2(CN(Cc3ccccc3F)[C@@H](CO)c3[nH]c4cc(OC)ccc4c32)C1	-46*
CC=Cc1ccc2n(c1=O)C[C@@H]1[C@@H](CO)[C@H](C(=O)NCCC)[C@H]2N1C(=O)C1CCCC1 (mixture of isomers)	0
